According to PubChem BioAssay AID1745853 (National Center for Advancing Translational Sciences (NCATS), 2022):
Among all 25,000 compounds or so, about 970 (3.9%) were called active. Inconclusive results (about 8%) are left out. How the calls were made is not given here. The full list was thinned out, with actives kept by preference.

Assays:
Test in all cases: Primary Screen for Target Class Profiling of Small Molecule Inhibitors of Methyltransferases
[1] = molecular target: Catechol O-methyltransferase (Homo sapiens) (UniProt P21964); conditions: purified enzyme, MTase-Glo SAH luminescence; activity change, negative = inhibition: at 40 µM, stronger effect = lower value; outcome: 40 uM
Source text: (§1) PI: Matthew D. Hall Ph.D. and Quinlin M. Hanson Ph.D.
(§2) National Center for Advancing Translational Sciences (NCATS)
(§3) National Institute of Health (NIH), Rockville, MD
(§4) Target class profiling (TCP) is a chemical biology approach amenable to investigating understudied biological targets. TCP is achieved by developing a generalizable assay platform and applying it to screen a curated set of compound libraries against representative members of a target class. Small molecule methyltransferases (SMMTase) are a subclass of methyltransferase that act on metabolites to modulate signaling pathways, metabolize xenobiotics, or balance the available methyl pool. We screened four curated libraries totaling 27,574 unique compounds against the SMMTases nicotinamide N-methyltransferase (NNMT), phenylethanolamine N-methyltransferase (PNMT), histamine N-methyltransferase (HNMT), glycine N-methyltransferase (GNMT), catechol O-methyltransferase (COMT), and guanidinoacetate N-methyltransferase (GAMT). The data generated by this TCP can be leveraged for informed tool molecule development. For example, in the associated publication we identified a chemotype of HNMT-selective inhibitors. Additionally, we identified a putative SMMTase-selective inhibitor with potential as a tool molecule for studying broader methyltransferase biology.
(§5) High-through put screening assays were developed at the National Center for Advancing Translational Science (NCATS) for the enzymes NNMT, PNMT, HNMT, GNMT, COMT, and GAMT. Enzymatic activity was measured as a function of SAM cofactor conversion using the MTase Glo kit (Promega) for all enzymes. All assays were performed in 1536-well format with substrates and SAM concentrations at KM values. Enzyme concentration and assay timing were optimized for 10-20% SAM conversion. Initial screening of 27,574 compounds was done as single-point assays using the highest compound concentration (40 uM). […] These compounds were replated in 11-point dose response and assayed against NNMT, PNMT, HNMT, GNMT, COMT, GAMT, and a counter-assay. The IC50 and efficacy (maximal response) values were determined for each dose-response curve. These values are also accounted for in the area under the curve (AUC) values.
(§6) PROTOCOL TABLE (as described by Inglese J, Shamu CE and Guy RK. 2007)
(§7) SEQUENCE No. (e.g., 1, 2, 3, etc.); […] (e.g., Cells, Incubation, Reagent, etc.); VALUE; DESCRIPTION.
(§8) 1; Reagent; 2 uL; SMMTase Enzyme (2x) in reaction buffer, columns 1- 48.
(§9) 2; Reagent; 1 uL; SAM (4x) in reaction buffer, columns 1-48.
(§10) 3; Controls; 23 nL; DMSO in column 4; sinefungin in DMSO (0 uM - 40 uM) in 7-point 1:2 dilution series (n = 2) in column 2.
(§11) 4; Compounds; 23 nL; Columns 5-48.
(§12) 5; Reagent; 1 uL; Substrate (4x) in reaction buffer, columns 2-48.
(§13) 6; Time; 20-30 min; Incubation.
(§14) 7; Reagent; 1 uL; MTase-Glo reagent (5X), columns 1-48.
(§15) 8; Time; 30 min; Incubation.
(§16) 9; Reagent; 5 uL; MTase-Glo Detection reagent, columns 1-48.
(§17) 10; Time; 30 min; Incubation, luminescence evolution.
(§18) 11; Detection; Luminescence; ViewLux uHTS Microplate Imager (PerkinElmer).
(§19) NOTES (numbers refer to Sequence numbers above)
(§20) 1, 2, 5. White Medium Binding Greiner 1536-well plates (Cat #789175-F, Greiner Bio-One, Monroe, NC); Reaction buffer: 50 mM Tris, pH 8.0, 3 mM MgCl2, 1 mM EDTA, 50 mM NaCl, 1 mM DTT, and 0.1 mg/mL BSA. Evaporation was prevented by covering assay plates with metal lids containing holes to allow gas diffusion.
(§21) 1. Six SMMTase were profiled: HNMT, GNMT, PNMT, COMT, NNMT, GAMT
(§22) 5. The corresponding substrate was used for each enzyme: HNMT - 5.3 uM Histamine; GNMT - >500 uM Glycine; PNMT - 16.2 uM Norephinephrine; COMT - 13.7 uM Norephinephrine; NNMT - 3.8 uM Nicotinamide; GAMT - 2.5 uM Guanidinoacetate.6, 8, 10. Room temperature
(§23) 6. Final reaction conditions: 10 nM COMT, 5 uM SAM, 15 uM norepinephrine, 50 mM Tris, pH 8.0, 3 mM MgCl2, 1 mM EDTA, 50 mM NaCl, 1 mM DTT, and 0.1 mg/mL BSA; refer to tables 2 and S1 for specific timing.
8. […]

[2] = molecular target: Glycine N-methyltransferase (Homo sapiens) (UniProt Q14749); conditions: purified enzyme, MTase-Glo SAH luminescence; measured here: GNMT inhibition; at 40 µM; stronger effect = lower value
Source text: as §1, §2, §3, §4, §5, §6, §7, §8, §9, §10, §11, §12, §13, §14, §15, §16, §17, §18, §19, §20, §21, §22, §23
8. […]

[3] = molecular target: Guanidinoacetate N-methyltransferase (Homo sapiens) (UniProt Q14353); conditions: purified enzyme, MTase-Glo SAH luminescence; measured here: GAMT inhibition; at 40 µM; stronger effect = lower value
Source text: as §1, §2, §3, §4, §5, §6, §7, §8, §9, §10, §11, §12, §13, §14, §15, §16, §17, §18, §19, §20, §21, §22, §23
8. […]

[4] = molecular target: Histamine N-methyltransferase (Homo sapiens) (UniProt P50135); conditions: purified enzyme, MTase-Glo SAH luminescence; measured here: HNMT inhibition; at 40 µM; stronger effect = lower value
Source text: as §1, §2, §3, §4, §5, §6, §7, §8, §9, §10, §11, §12, §13, §14, §15, §16, §17, §18, §19, §20, §21, §22, §23
8. […]

[5] = molecular target: Nicotinamide N-methyltransferase (Homo sapiens) (UniProt P40261); conditions: purified enzyme, MTase-Glo SAH luminescence; measured here: NNMT inhibition; at 40 µM; stronger effect = lower value
Source text: as §1, §2, §3, §4, §5, §6, §7, §8, §9, §10, §11, §12, §13, §14, §15, §16, §17, §18, §19, §20, §21, §22, §23
8. […]

[6] = molecular target: Phenylethanolamine N-methyltransferase (Homo sapiens) (UniProt P11086); conditions: purified enzyme, MTase-Glo SAH luminescence; measured here: PNMT inhibition; at 40 µM; stronger effect = lower value
Source text: as §1, §2, §3, §4, §5, §6, §7, §8, §9, §10, §11, §12, §13, §14, §15, §16, §17, §18, §19, §20, §21, §22, §23
8. […]
On the % scale 0 is the no-effect control and ±100 the full control effect.

Chain of Glycine N-methyltransferase (Homo sapiens) (Q14749 whole entry, looked up): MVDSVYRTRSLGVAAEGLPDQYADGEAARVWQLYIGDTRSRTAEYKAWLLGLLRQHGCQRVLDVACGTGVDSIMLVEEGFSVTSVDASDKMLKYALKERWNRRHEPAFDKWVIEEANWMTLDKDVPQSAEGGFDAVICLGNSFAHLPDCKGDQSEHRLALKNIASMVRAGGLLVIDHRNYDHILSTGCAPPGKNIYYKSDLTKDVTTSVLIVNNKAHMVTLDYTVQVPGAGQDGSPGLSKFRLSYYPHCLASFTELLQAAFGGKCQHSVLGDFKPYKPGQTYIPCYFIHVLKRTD
Chain of Histamine N-methyltransferase (Homo sapiens) (P50135 whole entry, looked up): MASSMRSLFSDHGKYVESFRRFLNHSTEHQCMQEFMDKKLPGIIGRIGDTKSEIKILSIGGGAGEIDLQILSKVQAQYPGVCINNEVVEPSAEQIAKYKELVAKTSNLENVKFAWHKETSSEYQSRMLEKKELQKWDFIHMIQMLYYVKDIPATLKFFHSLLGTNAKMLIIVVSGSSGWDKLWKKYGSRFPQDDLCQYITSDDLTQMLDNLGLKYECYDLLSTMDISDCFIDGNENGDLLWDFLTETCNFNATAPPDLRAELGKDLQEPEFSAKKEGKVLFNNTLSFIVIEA
Chain of Phenylethanolamine N-methyltransferase (Homo sapiens) (P11086 whole entry, looked up): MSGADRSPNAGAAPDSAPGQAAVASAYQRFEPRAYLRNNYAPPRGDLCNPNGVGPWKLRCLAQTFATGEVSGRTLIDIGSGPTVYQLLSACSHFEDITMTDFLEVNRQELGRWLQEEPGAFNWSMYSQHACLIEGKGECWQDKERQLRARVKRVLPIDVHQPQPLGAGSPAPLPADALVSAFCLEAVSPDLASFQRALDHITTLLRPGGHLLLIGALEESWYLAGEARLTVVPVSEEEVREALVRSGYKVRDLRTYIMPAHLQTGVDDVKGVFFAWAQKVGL
Chain of Catechol O-methyltransferase (Homo sapiens) (P21964 whole entry, looked up): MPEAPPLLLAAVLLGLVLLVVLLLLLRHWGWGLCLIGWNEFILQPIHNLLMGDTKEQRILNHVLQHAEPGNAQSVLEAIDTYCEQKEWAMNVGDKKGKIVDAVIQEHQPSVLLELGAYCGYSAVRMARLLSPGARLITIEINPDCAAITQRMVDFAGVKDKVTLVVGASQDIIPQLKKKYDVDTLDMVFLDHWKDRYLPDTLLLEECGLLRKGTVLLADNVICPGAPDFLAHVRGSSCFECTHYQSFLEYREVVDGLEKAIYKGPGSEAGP
Chain of Nicotinamide N-methyltransferase (Homo sapiens) (P40261 whole entry, looked up): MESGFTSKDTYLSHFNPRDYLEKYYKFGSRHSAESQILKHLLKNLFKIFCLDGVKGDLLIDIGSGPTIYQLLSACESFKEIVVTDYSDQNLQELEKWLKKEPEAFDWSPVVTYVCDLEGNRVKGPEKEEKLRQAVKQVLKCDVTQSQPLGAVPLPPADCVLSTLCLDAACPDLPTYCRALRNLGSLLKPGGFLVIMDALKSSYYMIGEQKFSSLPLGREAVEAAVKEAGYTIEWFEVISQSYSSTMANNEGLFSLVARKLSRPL

| Compound | activity change, negative = inhibition [1] | activity change, negative = inhibition [2] [%] | activity change, negative = inhibition [3] [%] | activity change, negative = inhibition [4] [%] | activity change, negative = inhibition [5] [%] | activity change, negative = inhibition [6] [%] |
| --- | --- | --- | --- | --- | --- | --- |
| COc1ccc(CCN2C(=O)c3ccc(-c4ccco4)n3CC2(C)C(=O)NCc2ccc(Cl)cc2)cc1OC (stereo unspecified) | 0.852% (inactive) | -6.96 | 1.72 | 2.32 | -28.2 | -1.05 |
| Cc1ccc(Cn2c(=O)c3ccccc3n3c(CCC(=O)NCc4ccc5c(c4)OCO5)nnc23)cc1 | -5.97% (inactive) | -13.5 | 2.22 | -2.65 | -2.38 | -7.16 |
| O=S(=O)(c1ccc2[nH]c3c(c2c1)CCCC3)N1CCN(Cc2ccccc2)CC1 | 4.94% (inactive) | 5.6 | 0 | 5.93 | 5.54 | 4.34 |
| CCC(C)N1Cc2cc(NC(=O)c3ccc([N+](=O)[O-])cc3)ccc2OCC1=O (stereo unspecified) | -3.17% (inactive) | -7.2 | -10.5 | -3.63 | -19.6 | -7.68 |
| O=C(CCc1nnc2n(Cc3ccc(Cl)cc3)c(=O)c3ccccc3n12)N1CCN(Cc2ccccc2)CC1 | -0.522% (inactive) | -14.1 | 0.869 | -6.5 | -18.2 | -7.88 |
| CCN1CCN(C(=O)Cn2nc(C)c3sc(-c4ccccc4)nc3c2=O)CC1 | -3.83% (inactive) | -9.13 | -4.75 | -2.34 | -11.6 | -11 |
| Cc1nn(-c2ccccc2)c2c1C(C)N(C1CCN(C(=O)NC3CCCC3)C1)C2=O (stereo unspecified) | -10.5% (inactive) | -9.42 | -11.7 | -6.3 | -12.4 | -12 |
| COc1c2c(c(C)c3c1C(=O)OC3)OC1(C)CC(O)C34OC(O)(CCC3(C)C1C2)OC4(C)C (stereo unspecified) | -2.85% (inactive) | -1.14 | -7.45 | -0.188 | -20.3 | -0.001 |
| N#CSc1cc(SC#N)c(N)nc1N | -62.1% (active) | -92.7 | -77.3 | -92.3 | -58.6 | -40.8 |
| CN1C(=O)c2cc(C(=O)N3CCN(Cc4ccccc4)CC3)nn2CC1(C)C(=O)NCc1ccccc1 (stereo unspecified) | 1.23% (inactive) | 5.09 | 0.749 | 4.84 | 6.08 | -8.04 |
| CC1=C(C(=O)O)/C(=C/CO[C@@H]2O[C@H](COC(=O)/C=C/c3ccc(O)cc3)[C@@H](O)[C@H](O)[C@H]2O)C(O)C1 (stereo partly specified) | -20.2% (inactive) | 4.68 | 4.63 | 9.32 | -5.67 | 0.561 |
| Cc1cccc(CSc2nnc3n(CC(C)C)c(=O)c4ccccc4n23)c1 | 2.1% (inactive) | -7.23 | 0.416 | 3.69 | -10.9 | 4.42 |
| O=C(CCc1nnc2ccc(NCCCN3CCCC3=O)nn12)NCc1ccccc1Cl | 10.2% (inactive) | 1.96 | 2.26 | 10.9 | 1.3 | 9.12 |
| CCOc1ccc(CNC(=O)c2ncn3c2C(=O)N(C2CC2)C(C)(C(=O)NCc2ccccc2Cl)C3)cc1 (stereo unspecified) | 11.3% (inactive) | 1.47 | 2.43 | 7.45 | 1.94 | 7.97 |
| CCc1ccc(S(=O)(=O)c2nnn3c2nc(N2CCCCC2)c2ccccc23)cc1 | 3.62% (inactive) | 0.777 | 0 | 6.93 | -3.24 | -1.25 |
| O=C(CCc1nnc2n(Cc3ccc(Cl)cc3)c(=O)c3ccccc3n12)N1CCN(c2ccccc2F)CC1 | -4.23% (inactive) | -7.84 | 3.64 | -1.5 | -3.97 | -4.97 |
| CN(C)[C@@H]1C(=O)C(C(N)=O)=C(O)[C@@]2(O)C(=O)C3=C(O)c4c(O)ccc(Cl)c4[C@@H](O)[C@H]3C[C@@H]12 | -74.5% (active) | -24.2 | 6.87 | 3.22 | -8.53 | -5.78 |
| COc1cc(N)c(Cl)cc1C(=O)NC[C@@H]1CCN2CCC[C@@H]12 | -17.2% (inactive) | -4.41 | -14.1 | -11.2 | -21.4 | -18.4 |
| CCCn1c(=O)c2ccc(C(=O)NC(C)CC)cc2n2c(=O)n(CC(=O)Nc3cc(C)cc(C)c3)nc12 (stereo unspecified) | 4.21% (inactive) | 2.22 | 5.41 | 6.27 | 0.889 | 3.91 |
| O=C(N[C@@H]1CN(c2ccncn2)C[C@H]1CO)C1CCCC1 | -2.82% (inactive) | -3.56 | -4.46 | -1.77 | -6.98 | -3.66 |
| CN1C(=O)C2(CCN(Cc3cccn3C)C2)c2ccccc21 (stereo unspecified) | -4.01% (inactive) | -11.7 | -5.16 | -17.5 | -15.9 | -0.794 |
| COc1ccc(-c2nc3ccncc3[nH]2)cc1 | -149% (active) | -99.2 | -103 | -91.6 | -110 | -145 |
| COc1ccccc1CCN1C(=O)c2ccc(-c3ccco3)n2CC1(C)C(=O)NC1CCCCCC1 (stereo unspecified) | -0.859% (inactive) | -4.07 | 0 | -1.27 | -3.86 | -2.83 |
| CC(=O)N(C1CCOCC1)C1CCN(S(=O)(=O)c2ccc3c(c2)OCCO3)CC1 | 14.5% (inactive) | 6.17 | 0 | 15.9 | 5.83 | 10 |
| COc1ccc(OC)c(CNC(=O)CCn2ccc3cc(S(=O)(=O)N4CCCCC4)ccc32)c1 | -2.28% (inactive) | -4.44 | 0.679 | -7.33 | -15 | -3.87 |
| CCCC1c2ccc(C)n2CCN1C(=O)Nc1ccc(OCC)cc1 (stereo unspecified) | 1.32% (inactive) | 1.56 | 0 | -0.12 | 2.78 | 1.21 |
